The structures appear in SMILES notation. The campaign covered roughly 11,000 compounds. About 310 (2.8%) were called active. No stated cut-off is given here; in the data, active means activity change below about -85%; inactive means the rest. The full list was thinned out, with actives kept by preference.

The subject of this assay is intestinal alkaline phosphatase [Mus musculus]. Description: activators of mouse IAP, confirmation, biochemical, luminescence, single concentration (AID 434970). The following applies: purified mouse IAP, CDP-Star luminescence, 30 min, at 10 µM; activation factor: measured here: IAP activation factor, stronger effect = higher value; activity change, negative = activation: stronger effect = lower value.
On to `C#CCOCCOCCOCCNc1nc(N2CCN(C(=O)[C@H](Cc3cc4ccccc4[nH]3)n3cc([C@@H](N)CC(C)C)nn3)CC2)nc(N2CCN(C(=O)[C@H](Cc3cc4ccccc4[nH]3)n3cc([C@@H](N)CC(C)C)nn3)CC2)n1`, for which the activation factor is 1.61 and the activity change, negative = activation is -60.9% (inactive).

Consider `COc1ccc(NC(=O)N(C)C[C@H]2Oc3ccc(NC(=O)Nc4ccc(C(F)(F)F)cc4)cc3C(=O)N([C@H](C)CO)C[C@@H]2C)cc1`, for which the activation factor was found to be 1.75 and the activity change, negative = activation is -75.5% (inactive).

For the compound `Cc1ccc(SCc2nc3ccccc3n2CC(=O)Nc2ccc(Cl)cc2)cc1`, the activation factor worked out at 1.85 and the activity change, negative = activation is -85.5% (active).

As to `COc1ccc(NC(=O)Nc2ccc3c(c2)C(=O)N([C@H](C)CO)C[C@H](C)[C@@H](CN(C)S(=O)(=O)c2ccccc2)O3)cc1`, the activation factor amounted to 1.98 and the activity change, negative = activation is -97.7% (inactive).

In the case of `COC(=O)c1ccc(CNC(=O)Cn2cnc3c(NCc4ccccc4)ncnc32)cc1`, the activation factor is 0.989 and the activity change, negative = activation was 1.05% (inactive).

For `COc1ccc(OC)c(NS(=O)(=O)c2ccc(NC(C)=O)cc2)c1`, the activation factor amounted to 0.988 and the activity change, negative = activation is 1.15% (inactive).

On to `CNC(=O)/C(C#N)=C/c1ccc(-c2ccc(OC)cc2[N+](=O)[O-])o1`, for which the activation factor was found to be 0.891 and the activity change, negative = activation is 10.9% (inactive).

In the case of `S=C(Nc1ccc(Cl)c(Cl)c1)NC1CCCCC1`, the activation factor was determined as 1.9 and the activity change, negative = activation was -90.1% (inactive).

Consider `C1CN(c2nc3nonc3n3nnnc23)CCO1`, for which the activation factor was 0.972 and the activity change, negative = activation is 2.75% (inactive).

Take `O=C(c1cccs1)[C@@H]1[C@@H]2C(=O)N(Cc3ccc4c(c3)OCO4)C(=O)[C@@H]2C2c3ccccc3C=CN21` (some centres undefined): the activation factor came out at 0.569 and the activity change, negative = activation was 43.1% (inactive).

For `C#CCOCCOCCOCCNc1nc(N2CCN(C(=O)CCCCCCCCCCNC(=O)[C@H]([C@@H](C)CC)n3cc(CCCCCN)nn3)CC2)nc(N2CCN(C(=O)CCCCCCCCCCNC(=O)[C@@H]([C@H](C)CC)n3cc(CCCCCN)nn3)CC2)n1`, the activation factor was 6.79 and the activity change, negative = activation is -579% (active).

With `Cc1onc(-c2ccccc2)c1NC(=O)Nc1ccc(OC(F)F)cc1`, the activation factor is 1.48 and the activity change, negative = activation was -47.9% (inactive).

With `Cc1ccc(NC(=O)NCC2CCN(Cc3cc(C)ccc3Cl)CC2)c(C)c1`, the activation factor was determined as 1.87 and the activity change, negative = activation is -86.8% (active).

In the case of `CCCCNC(=S)Nc1ccc(Oc2ccccc2)cc1`, the activation factor is 1.71 and the activity change, negative = activation was -70.5% (inactive).

With `Cc1csc(C(=O)O)c1-n1cccc1`, the activation factor was determined as 0.908 and the activity change, negative = activation is 9.2% (inactive).

For the compound `Fc1ccc2[nH]c3c(NCCN4CCOCC4)ncnc3c2c1`, the activation factor was determined as 1.07 and the activity change, negative = activation is -7.05% (inactive).

`Cc1ccc2[nH]c3c(NCc4ccccc4)ncnc3c2c1`: the activation factor came to 2.49 and the activity change, negative = activation is -149% (active).

For the compound `O=C(NCc1ccncc1)c1nnc(Cc2c(F)cccc2Cl)o1`, the activation factor was 0.951 and the activity change, negative = activation is 4.9% (inactive).

For the compound `COc1ccc(NC(=O)C2CCCN2c2ccc(OC)c(OC)c2)cc1OC` (centres undefined), the activation factor came out at 1.14 and the activity change, negative = activation is -14.2% (inactive).

Consider `CCn1c(=O)c(C(=O)NCCN2CCCCC2)c(O)c2ccccc21`, for which the activation factor turned out to be 0.851 and the activity change, negative = activation was 14.8% (inactive).

For the compound `CC(C)(C)c1ccc(OC(=O)c2cccnc2)cc1`, the activation factor was determined as 1.01 and the activity change, negative = activation is -0.6% (inactive).

As for `CCOC(=O)CN(C(=O)CN1CCC(n2nnc3cc(C)ccc32)CC1)c1ccccc1`, the activation factor came to 0.982 and the activity change, negative = activation was 1.8% (inactive).

Source of the values: PubChem BioAssay AID434970 (Sanford-Burnham Center for Chemical Genomics, 2010).
